Results on eight molecules are retold here after PubChem BioAssay (EPA / NIEHS).

Results filed as inconclusive are left out. Activity calls are given as the source filed them. Rule for the calls, unless noted: active = hit-call score of the fitted dose curve at least 0.9, where 1 is the maximum; inactive = score below 0.9.

The target in assay [1] is Retinoic acid receptor RXR-alpha (Homo sapiens) (UniProt P19793). Kind of assay: ATG_RXRa_TRANS: Attagene TRANS-FACTORIAL HepG2 Assay for human Retinoid X Receptor alpha (RXRa) (AID 2283012; active = hit-call score of the fitted dose curve at least 0.9, where 1 is the maximum). Summed up: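 Transient transfection of human HepG2 with multiple GAL4-UAS reporter constructs; 24 h compound exposure; total RNA isolated, reverse-transcribed, PCR-amplified, 6-FAM labelled, HpaI-cut, resolved by capillary electrophoresis. Positive-direction fit versus DMSO.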
Retinoic acid receptor RXR-alpha (Homo sapiens), sequence (P19793 whole entry, looked up, the tested form may be a part): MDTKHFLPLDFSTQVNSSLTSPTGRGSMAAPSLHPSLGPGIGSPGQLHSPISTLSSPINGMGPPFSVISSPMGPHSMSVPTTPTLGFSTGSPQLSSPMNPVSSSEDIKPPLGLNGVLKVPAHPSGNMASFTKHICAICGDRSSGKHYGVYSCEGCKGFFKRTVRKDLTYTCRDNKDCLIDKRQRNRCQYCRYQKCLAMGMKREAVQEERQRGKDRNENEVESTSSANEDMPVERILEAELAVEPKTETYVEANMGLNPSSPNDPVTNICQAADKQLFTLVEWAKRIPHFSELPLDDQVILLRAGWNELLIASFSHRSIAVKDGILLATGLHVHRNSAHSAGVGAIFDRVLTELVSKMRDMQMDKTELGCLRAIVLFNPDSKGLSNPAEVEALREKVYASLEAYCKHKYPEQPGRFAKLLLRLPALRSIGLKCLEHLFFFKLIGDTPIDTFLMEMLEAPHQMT

Assay [2] has as its target human Retinoid X Receptor beta (RXRb), RXRB (gene 6257) (UniProt P28702). Kind of assay: ATG_RXRb_TRANS: Attagene TRANS-FACTORIAL HepG2 Assay for human Retinoid X Receptor beta (RXRb) (AID 2283013; active = hit-call score of the fitted dose curve at least 0.9, where 1 is the maximum). Summed up:
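Transfect HepG2 with GAL4-UAS multi-reporter constructs (chimeric NR-Gal4, TRANS format); dose compound 24 h; isolate RNA, RT-PCR, FAM primer extension, HpaI digest; quantify by capillary electrophoresis; positive direction vs DMSO.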

Read-out in assay [3]: E-selectin (Homo sapiens) (UniProt P16581)
Kind of assay: BSK_3C_Eselectin: BioMAP Diversity Plus: 3C Assay for Eselectin Biomarker Activity (AID 2283015).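 For outcome: cell surface E-selectin protein quantified by ELISA 24 h after dosing.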 As to conditions: primary human endothelial cells (HUVEC); actives raise or lower the signal. A digest of the protocol:
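Human vascular endothelium from umbilical vein is exposed to test chemicals for 24 h. E-selectin levels are read by ELISA and compared with DMSO controls.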

Read-out in assay [4]: Interleukin-1 alpha (IL1a), IL1A (gene 3552)
Kind of assay: BSK_BE3C_IL1a: BioMAP Diversity Plus: BE3C Assay for Interleukin-1 alpha (IL1a) Biomarker Activity (AID 2283016). As to conditions: primary human bronchial epithelial cells; actives raise or lower the signal. A digest of the protocol: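 BE3C primary human bronchial epithelium; cpd 24 h; IL-1a by ELISA; bidirectional fit vs DMSO; parallel SRB (0.1% SRB, 10% TCA fix, 560 nm) for cytotoxicity.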

Read-out in assay [5]: Monocyte Chemoattractant Protein-1 (MCP1), CCL2 (gene 6347)
Kind of assay: BSK_4H_MCP1: BioMAP Diversity Plus: 4H Assay for Monocyte Chemoattractant Protein-1 (MCP1) Biomarker Activity (AID 2283018). As to conditions: primary human endothelial cells (HUVEC); actives raise or lower the signal. A digest of the protocol:
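ELISA read-out of MCP-1 from human vascular endothelial primary cells taken at 24 hours after compound exposure. Activity was fitted in both directions relative to DMSO, which served as negative control.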

Read-out in assay [6]: Human Leukocyte Antigen - DR isotype (HLADR), HLA-DRA (gene 3122)
Kind of assay: BSK_3C_HLADR: BioMAP Diversity Plus: 3C Assay for Human Leukocyte Antigen - DR isotype (HLADR) Biomarker Activity (AID 2283019).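 For outcome: ELISA of cell-surface HLA-DR on HUVEC 24 h after dosing.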 The note with it: primary human endothelial cells (HUVEC); actives raise or lower the signal. Summed up:
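Endothelial cells from human umbilical vein are treated with test chemical; after 24 h, HLA-DR levels are measured by ELISA. Data are fitted in both directions using DMSO as the baseline.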

Read-out in assay [7]: Interleukin-8 (IL8), CXCL8 (gene 3576)
Kind of assay: BSK_3C_IL8: BioMAP Diversity Plus: 3C Assay for Interleukin-8 (IL8) Biomarker Activity (AID 2283020). The note with it: primary human endothelial cells (HUVEC); actives raise or lower the signal. Summed up:
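ELISA read-out of IL-8 from human umbilical vein endothelium, measured 24 h after chemical dosing. Activity is expressed relative to DMSO negative control, with both increases and decreases fitted.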

Read-out in assay [8]: Monokine induced gamma interferon (MIG), CXCL9 (gene 4283)
Kind of assay: BSK_3C_MIG: BioMAP Diversity Plus: 3C Assay for Monokine induced gamma interferon (MIG) Biomarker Activity (AID 2283021).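 For AC50: MIG protein level measured by immunoassay in the treated endothelial cultures.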 As to conditions: primary human endothelial cells (HUVEC); actives raise or lower the signal. Summed up:
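Read-out is ELISA detection of MIG on human umbilical vein endothelial cells, taken 24 h after dosing. Gain or loss of signal was scored relative to DMSO controls using bidirectional curve fitting.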

The target of assay [9] is human Vitamin D Receptor (VDR), VDR (gene 7421) (UniProt P11473). Kind of assay: ATG_VDR_TRANS: Attagene TRANS-FACTORIAL HepG2 Assay for human Vitamin D Receptor (VDR) (AID 2283022; active = hit-call score of the fitted dose curve at least 0.9, where 1 is the maximum). Summed up:
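Fluorescence of labelled reporter cDNA fragments, resolved by capillary electrophoresis, gives mRNA induction after 24 h treatment of HepG2 cells carrying transfected Gal4-fusion reporter units. Activity is fitted in the positive direction with DMSO as baseline.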

Assay [10] is described as follows: BSK_3C_SRB: Viability Assessment in the BioMAP Diversity Plus: 3C Assay (AID 2283023).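 Note: fitted both ways against DMSO so a hit may be signal rise or drop.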 The note with it: primary human endothelial cells (HUVEC). A digest of the protocol: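 Cells were dosed with chemical, cultured 24 h, fixed with 10% TCA, stained with 0.1% SRB and read at 560 nm. Human umbilical vein endothelium was used; DMSO served as negative control and baseline.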

Read-out in assay [11]: Matrix Metallopeptidase 1 (MMP1), MMP1 (gene 4312)
Kind of assay: BSK_BE3C_MMP1: BioMAP Diversity Plus: BE3C Assay for Matrix Metallopeptidase 1 (MMP1) Biomarker Activity (AID 2283024). The note with it: primary human bronchial epithelial cells; actives raise or lower the signal. Summed up: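 Human bronchial epithelial cells (BE3C system) exposed to compound for 24 h; MMP1 then quantified by ELISA. Activity was fitted in both directions relative to DMSO.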

Read-out in assay [12]: Pselectin, SELP (gene 6403)
Kind of assay: BSK_4H_Pselectin: BioMAP Diversity Plus: 4H Assay for Pselectin Biomarker Activity (AID 2283026). The note with it: primary human endothelial cells (HUVEC); actives raise or lower the signal. Summed up: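 ELISA read-out of P-selectin on human umbilical vein endothelium after 24 h of dosing. Values derive from bidirectional fitting relative to DMSO. Parallel SRB protein staining flagged overt cytotoxicity.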

The nature of assay [13]: BSK_4H_SRB: Viability Assessment in the BioMAP Diversity Plus: 4H Assay (AID 2283027).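 For AC50: curves fitted both ways versus DMSO so AC50 may be loss or gain.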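 Note: cells exposed to compound for 24 h before staining.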 As to conditions: primary human endothelial cells (HUVEC). Summed up: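 Human umbilical vein endothelial cells were dosed with chemical and, after 24 h, fixed with 10% TCA, stained with 0.1% sulforhodamine B, and read at 560 nm to give total protein as a cytotoxicity measure. Bidirectional fitting relative to DMSO control.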

Assay [14] is described as follows: BSK_BE3C_SRB: Viability Assessment in the BioMAP Diversity Plus: BE3C Assay (AID 2283028).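 For AC50: fitted both ways so AC50 may mark signal gain or loss versus DMSO.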 The note with it: primary human bronchial epithelial cells. Summed up: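 Overt cytotoxicity was assessed as total protein in confluent human primary bronchial epithelial cultures 24 h after chemical addition, using 0.1% sulforhodamine B staining read at 560 nm.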
Read-out in assay [15]: Thrombomodulin, THBD (gene 7056)
Kind of assay: BSK_3C_Thrombomodulin: BioMAP Diversity Plus: 3C Assay for Thrombomodulin Biomarker Activity (AID 2283029). As to conditions: primary human endothelial cells (HUVEC); actives raise or lower the signal. Summed up: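 Read-out is ELISA of thrombomodulin on human umbilical vein endothelium 24 h after chemical dosing. Gain or loss of signal is scored relative to DMSO. Overt cytotoxicity is checked in parallel cultures by sulforhodamine B staining.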

Read-out in assay [16]: Urokinase-type plasminogen activator receptor (uPAR), PLAUR (gene 5329)
Kind of assay: BSK_4H_uPAR: BioMAP Diversity Plus: 4H Assay for Urokinase-type plasminogen activator receptor (uPAR) Biomarker Activity (AID 2283030). The note with it: primary human endothelial cells (HUVEC); actives raise or lower the signal. A digest of the protocol: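 Chemicals are dosed onto human vascular endothelial primary cells (umbilical vein). After 24 h, uPAR is read by ELISA. Gain or loss of signal is fitted relative to DMSO.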

Read-out in assay [17]: Vascular endothelial growth factor receptor 2 (Homo sapiens) (UniProt P35968)
Kind of assay: BSK_4H_VEGFRII: BioMAP Diversity Plus: 4H Assay for Vascular endothelial growth factor receptor 2 (VEGFR2) Biomarker Activity (AID 2283031). The note with it: primary human endothelial cells (HUVEC); actives raise or lower the signal. Summed up: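 VEGFRII levels on human vascular endothelial primary cells were determined by ELISA at 24 hours post-dosing, with gain- or loss-of-signal fitted against DMSO controls.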

Assay [18] deals with human Thyroid Receptor alpha (THRa1), THRA (gene 7067) (UniProt P10827). Kind of assay: ATG_THRa1_TRANS: Attagene TRANS-FACTORIAL HepG2 Assay for human Thyroid Receptor alpha (THRa1) (AID 2283014; active = hit-call score of the fitted dose curve at least 0.9, where 1 is the maximum). A digest of the protocol: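 First, HepG2 cells receive multiple GAL4-UAS reporter units and the chimeric receptor. They are then dosed for 24 h, after which RNA is reverse-transcribed, amplified, labelled, HpaI-cut and sized by capillary electrophoresis; gain relative to DMSO is scored.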
human Thyroid Receptor alpha (THRa1), THRA (gene 7067), sequence (P10827 whole entry, looked up, the tested form may be a part): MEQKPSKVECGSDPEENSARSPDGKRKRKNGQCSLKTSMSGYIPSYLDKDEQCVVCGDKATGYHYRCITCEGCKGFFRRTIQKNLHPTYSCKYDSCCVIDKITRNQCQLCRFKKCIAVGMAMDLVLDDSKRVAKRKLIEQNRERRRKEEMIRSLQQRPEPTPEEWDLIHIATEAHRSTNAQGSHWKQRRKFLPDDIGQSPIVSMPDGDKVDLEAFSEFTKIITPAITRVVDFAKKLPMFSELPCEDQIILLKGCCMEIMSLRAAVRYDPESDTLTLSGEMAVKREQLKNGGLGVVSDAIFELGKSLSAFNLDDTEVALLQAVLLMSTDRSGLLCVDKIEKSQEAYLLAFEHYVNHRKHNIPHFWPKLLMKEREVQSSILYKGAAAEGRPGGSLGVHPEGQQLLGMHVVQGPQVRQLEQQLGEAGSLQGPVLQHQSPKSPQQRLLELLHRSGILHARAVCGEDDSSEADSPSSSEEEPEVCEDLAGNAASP

Assay [19] can be described thus: BSK_3C_Vis: BioMAP Diversity Plus: 3C Assay for Morphology Visualization (AID 2283025).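 Note: fitted both ways so gain or loss versus DMSO counts.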 The note with it: primary human endothelial cells (HUVEC). A digest of the protocol: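 Chemicals were added to primary human umbilical vein endothelium, cells were incubated 24 h, and morphology was then visualized by light microscopy. Gain or loss of signal was fitted bidirectionally relative to DMSO.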

E-selectin (Homo sapiens), sequence (P16581 whole entry, looked up): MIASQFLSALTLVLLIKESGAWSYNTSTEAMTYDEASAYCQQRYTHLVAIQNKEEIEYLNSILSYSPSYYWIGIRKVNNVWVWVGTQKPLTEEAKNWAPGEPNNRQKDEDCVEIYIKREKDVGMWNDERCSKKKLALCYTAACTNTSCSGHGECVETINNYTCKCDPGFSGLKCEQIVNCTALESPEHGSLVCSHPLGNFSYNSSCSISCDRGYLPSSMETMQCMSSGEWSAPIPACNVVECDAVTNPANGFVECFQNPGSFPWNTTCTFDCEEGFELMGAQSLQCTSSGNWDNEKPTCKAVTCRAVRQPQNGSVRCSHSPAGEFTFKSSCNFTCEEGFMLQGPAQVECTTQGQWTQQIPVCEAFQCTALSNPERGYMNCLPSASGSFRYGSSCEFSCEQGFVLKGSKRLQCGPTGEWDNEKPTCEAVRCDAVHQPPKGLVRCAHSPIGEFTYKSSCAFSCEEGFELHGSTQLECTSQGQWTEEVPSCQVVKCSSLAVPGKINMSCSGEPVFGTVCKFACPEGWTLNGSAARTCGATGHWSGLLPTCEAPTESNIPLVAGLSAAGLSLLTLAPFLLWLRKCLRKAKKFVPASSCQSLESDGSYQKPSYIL
human Vitamin D Receptor (VDR), VDR (gene 7421), sequence (P11473 whole entry, looked up, the tested form may be a part): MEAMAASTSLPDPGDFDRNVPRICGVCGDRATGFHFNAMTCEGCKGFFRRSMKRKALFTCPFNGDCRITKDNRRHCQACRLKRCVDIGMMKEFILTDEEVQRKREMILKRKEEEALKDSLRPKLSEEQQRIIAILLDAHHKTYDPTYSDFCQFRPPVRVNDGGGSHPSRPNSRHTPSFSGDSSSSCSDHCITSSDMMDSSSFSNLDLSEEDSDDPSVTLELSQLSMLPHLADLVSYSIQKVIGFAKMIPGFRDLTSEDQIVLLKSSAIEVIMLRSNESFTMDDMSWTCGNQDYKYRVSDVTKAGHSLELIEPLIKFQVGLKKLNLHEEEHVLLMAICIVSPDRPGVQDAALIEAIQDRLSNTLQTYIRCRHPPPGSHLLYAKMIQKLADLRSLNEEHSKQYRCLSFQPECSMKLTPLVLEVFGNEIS
human Retinoid X Receptor beta (RXRb), RXRB (gene 6257), sequence (P28702 whole entry, looked up, the tested form may be a part): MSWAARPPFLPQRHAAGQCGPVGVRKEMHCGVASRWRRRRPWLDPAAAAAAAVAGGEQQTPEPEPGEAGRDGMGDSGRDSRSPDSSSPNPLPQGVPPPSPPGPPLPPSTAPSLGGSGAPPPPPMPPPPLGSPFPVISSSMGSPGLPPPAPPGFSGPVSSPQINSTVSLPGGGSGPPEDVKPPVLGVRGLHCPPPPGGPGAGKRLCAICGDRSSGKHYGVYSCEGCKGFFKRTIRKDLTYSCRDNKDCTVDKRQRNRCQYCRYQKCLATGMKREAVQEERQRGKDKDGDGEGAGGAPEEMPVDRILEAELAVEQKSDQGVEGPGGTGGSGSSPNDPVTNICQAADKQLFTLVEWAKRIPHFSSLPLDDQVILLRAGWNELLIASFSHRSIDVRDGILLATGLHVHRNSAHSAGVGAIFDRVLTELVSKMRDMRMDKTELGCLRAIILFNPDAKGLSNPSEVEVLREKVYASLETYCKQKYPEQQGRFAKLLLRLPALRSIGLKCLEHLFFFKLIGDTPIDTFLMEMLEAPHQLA

For orientation: AC50 means the midpoint of the concentration-response curve, whichever way the signal moves. `CCCCCCCCCCCCc1ccccc1`: the molecule was called inactive in [1], in [3], in assay [4], in [5], in assay [7] and in assay [8]. Further, the molecule was called inactive in assay [9], in [10], in [11], in assay [13], in assay [14] and in assay [15]. In addition, the result in assay [16] and in [17] was inactive. Further, the results for the AC50 in assay [2], in [6] and in [12] were 61.2 µM (active), 33.2 µM (active) and 31.5 µM (active), respectively.

Consider `Nc1nc2ncc(CNc3ccc(C(=O)N[C@@H](CCC(=O)O)C(=O)O)cc3)nc2c(=O)[nH]1`, for which the molecule was classed as inactive in [1], in assay [18], in assay [3], in assay [4], in assay [6] and in assay [8]. Moreover, the molecule was called inactive in [9], in [10], in assay [11], in [12], in assay [13] and in assay [14]. The result in assay [15], in [16] and in assay [17] was inactive.

For `CCN(C(=O)c1cc(C)cc(OC[C@H](C)Nc2ccncc2)c1)C(C)C`, the outcome in assay [1], in assay [3], in [4], in assay [5], in assay [6] and in [7] was inactive. Further, the result in [8], in assay [10], in assay [11], in assay [12], in assay [14] and in assay [15] was inactive. The outcome in assay [16] and in assay [17] was inactive.

As to `Cn1c(=O)c2c(ncn2C)n(C)c1=O`, the outcome in [1], in [2], in assay [3], in [4], in assay [6] and in assay [7] was inactive. Also, the result in assay [8], in assay [10], in assay [11], in assay [12], in [13] and in [14] was inactive. In addition, the result in assay [15], in [16] and in [17] was inactive.

For `CN(C)c1ccc(Cc2ccc(N(C)C)cc2)cc1`, the outcome in [1], in [18], in assay [3], in assay [4], in assay [8] and in [9] was inactive. Further, the outcome in [10], in assay [19], in assay [13], in assay [14], in assay [15] and in assay [16] was inactive. Also, the result in assay [17] was inactive. Further, the AC50 in assay [6] was 31.8 µM (active); in [7], 20 µM (active); in assay [11] it was 12.6 µM (active); in [12], 32.8 µM (active).

Turning to `COCCOc1cc2cc(C(=O)NC3CCN(C(C)C)CC3)n(CC(=O)Nc3ccc(Cl)cn3)c2cn1`, the result in assay [1], in [2], in assay [3], in assay [4], in [5] and in assay [6] was inactive. The result in [8], in assay [10], in assay [11], in assay [19], in [12] and in assay [14] was inactive. Moreover, the result in assay [15] and in assay [16] was inactive.

As for `O=C1OC(=O)C2C3C=CC(C3)C12` (stereo not given), the molecule was classed as inactive in assay [1], in assay [2], in assay [3], in assay [4], in assay [6] and in [7]. The result in [8], in assay [9], in assay [10], in assay [11], in [19] and in assay [12] was inactive. The result in assay [14], in assay [15] and in assay [16] was inactive.

On to `CCc1cc(SCc2sc(-c3ccc(C(F)(F)F)cc3)nc2CN2CCN(c3ccc(OC)cc3)CC2)ccc1OCC(=O)O`, for which the outcome in [1] was inactive. In addition, the AC50 in [3] was 15.2 µM (active); in assay [4], 7 µM (active); in assay [6], 11.4 µM (active); in [7] it was 16.7 µM (active); in [8], 16.9 µM (active); in assay [10], 5.75 µM (active). Besides, the half-maximal activity concentration (AC50) in [11] was 9.73 µM (active); in [12], 11.3 µM (active); in [13] it was 11.8 µM (active); in assay [14] it was 5.19 µM (active); in [15], 37 µM (active); in [16], 16 µM (active).
